Laboratory results reported in PubChem BioAssay AID1259341 (Broad Institute, 2017).
Activity calls are given as the source filed them.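 The calls were made as follows: active = activity change under -35% in any replicate well, with more than 20 beads read in that well; inactive = the rest.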

target: Caspase recruitment domain-containing protein 9 (Homo sapiens) + E3 ubiquitin-protein ligase TRIM62 (Homo sapiens) (UniProt Q9H257+Q9BVG3); experiment: disruptors of CARD9-TRIM62 binding, primary screen, cell lysate, HEK293FT lysates, Luminex bead ELISA (AID 1259341); conditions: PE fluorescence, active compounds read low, concentration not given here;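 also: PE anti-Flag signal of Flag-CARD9 captured by myc-TRIM62 beads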
Sequence (Q9BVG3 whole entry, looked up, the tested form may be a part): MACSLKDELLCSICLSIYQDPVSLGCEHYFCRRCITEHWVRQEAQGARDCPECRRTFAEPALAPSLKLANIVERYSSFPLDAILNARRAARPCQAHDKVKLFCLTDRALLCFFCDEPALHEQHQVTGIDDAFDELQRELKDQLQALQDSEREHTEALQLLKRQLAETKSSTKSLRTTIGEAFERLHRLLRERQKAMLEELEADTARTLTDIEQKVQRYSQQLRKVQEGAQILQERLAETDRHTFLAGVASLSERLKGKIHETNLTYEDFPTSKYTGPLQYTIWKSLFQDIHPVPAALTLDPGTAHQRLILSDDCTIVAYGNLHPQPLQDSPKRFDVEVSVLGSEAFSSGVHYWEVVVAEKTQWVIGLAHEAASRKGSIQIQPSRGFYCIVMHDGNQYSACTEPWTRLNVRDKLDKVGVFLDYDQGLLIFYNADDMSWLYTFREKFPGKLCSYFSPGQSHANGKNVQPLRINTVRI
Sequence (Q9H257 whole entry, looked up, the tested form may be a part): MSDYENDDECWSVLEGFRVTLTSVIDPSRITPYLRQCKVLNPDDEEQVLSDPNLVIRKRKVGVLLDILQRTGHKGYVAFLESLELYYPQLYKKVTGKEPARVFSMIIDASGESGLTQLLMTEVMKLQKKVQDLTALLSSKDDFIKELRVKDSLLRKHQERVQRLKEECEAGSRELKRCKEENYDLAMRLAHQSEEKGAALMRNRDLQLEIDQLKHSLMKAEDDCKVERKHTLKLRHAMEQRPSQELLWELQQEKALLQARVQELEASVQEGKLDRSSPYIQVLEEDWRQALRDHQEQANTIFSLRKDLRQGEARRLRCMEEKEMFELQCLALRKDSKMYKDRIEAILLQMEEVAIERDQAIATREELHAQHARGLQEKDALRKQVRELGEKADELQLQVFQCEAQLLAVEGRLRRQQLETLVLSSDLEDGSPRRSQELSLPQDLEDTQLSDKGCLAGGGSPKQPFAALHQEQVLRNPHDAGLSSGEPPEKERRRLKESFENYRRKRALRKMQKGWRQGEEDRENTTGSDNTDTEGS

Structure (SMILES)	activity change, negative = inhibition
O=S(=O)(c1ccc(F)cc1)N1CN(Cc2ccco2)c2nc3ccccc3nc21	26.6% (inactive)
O=C(Nc1ccc(OCC(=O)N2CCOCC2)cc1)c1cncc(Br)c1	-1.75% (inactive)
CCc1cc2c(=O)n(Cc3ccco3)c(SC)nc2s1	1.18% (inactive)
Cc1cccc2nc(CSCc3ccco3)cn12	-4.69% (inactive)
Cc1nc2ccccc2nc1CSCc1ccco1	1.2% (inactive)
FC(F)(F)c1cc(Cl)c2nnc(C(F)(F)Cl)n2c1	1.08% (inactive)
CN(c1ccccc1C(=O)NCc1ccco1)S(C)(=O)=O	-3.12% (inactive)
Cc1cc(C(=O)NCc2ccco2)on1	-1% (inactive)
C[C@H](CO)N1C[C@H](C)[C@@H](CN(C)CC2CCCCC2)OCCCC[C@H](C)Oc2ccc(NS(=O)(=O)c3ccc(F)cc3)cc2C1=O	-12.1% (inactive)
COc1c(C(=O)O)csc1Br	-20.4% (inactive)
O=C(CCN1CCOCC1)c1ccc2c(c1)OCCO2	10.8% (inactive)
O=C(Nc1nccs1)c1cc(-c2ccccn2)nc2c(Cl)cccc12	-0.831% (inactive)
CC(C)=CCC(C#N)(CC=C(C)C)C(=O)O	8.02% (inactive)
CCCC(=O)NCc1ccc2c(c1)cc(C)n2C	7.86% (inactive)
C[C@H](CO)N1C[C@H](C)[C@@H](CN(C)C(=O)C2CCCCC2)OCCCC[C@H](C)Oc2ccc(NS(=O)(=O)c3ccc(F)cc3)cc2C1=O	9.27% (inactive)
Cc1ccc(C(=O)Nc2cnc(N3CCC(C(N)=O)(N4CCCCC4)CC3)c(C(=O)O)c2)cc1	-51.3% (active)
O=C(COc1cccnc1[N+](=O)[O-])c1ccc(Cl)s1	-9.96% (inactive)
O=C(O)COCC(=O)NCc1ccco1	1.03% (inactive)

Structure (SMILES)	activity change, negative = inhibition
COc1cccc(NC(=O)CN(C)C(=O)c2cc3c(s2)CCC3)c1	-19.8% (inactive)
O=C(O)c1ccccc1/C=N/NC(=O)c1cc(-c2ccco2)nc2ccccc12	-9.37% (inactive)
Nc1cc2c(cc1O)CCCC2	-4.6% (inactive)
CCSCCNC(=O)c1cncc(Br)c1	0.232% (inactive)
O=S(=O)(Nc1nccs1)c1ccc(-n2cccc2)cc1	3.9% (inactive)
O=C(COC(=O)CCC(=O)c1cccs1)NCc1ccco1	0.961% (inactive)
O=S(=O)(c1ccccc1)N1CC2CN(Cc3ccc(O)cc3)C2C1 (stereo not given)	-21% (inactive)
NC(=O)c1ccc(CN2C(=O)C3(CCNCC3)Nc3ccccc32)cc1	-4.33% (inactive)
CCCc1oc(C(=O)O)cc1CN	-4.57% (inactive)
Cc1c(C(=O)OCC2CCCO2)[nH]c2c1C(=O)CC(c1ccco1)C2 (stereo not given)	-1.75% (inactive)
COc1ccc(-c2ccc(CCC(=O)O)o2)cc1	-0.268% (inactive)
O=C1C=C(c2ccccc2)Nc2ccccc2N1	2.64% (inactive)
CCOc1cc2c(C#N)c(N3CCNCC3)nc(N)c2c(N)n1	-2.85% (inactive)
O=C(NC(Sc1ncccn1)C(=O)c1ccccc1)c1ccccc1 (stereo not given)	2.47% (inactive)
Nc1cc2c(cc1-n1cccc1)OCCO2	4.12% (inactive)
Cc1noc(C)c1S(=O)(=O)Nc1ccc2c(c1)C(=O)N([C@H](C)CO)C[C@H](C)[C@@H](CN(C)C(=O)C1CCCCC1)OCCCC[C@H](C)O2	7.66% (inactive)
CS(=O)(=O)c1ccc2ccn(O)c2c1	-9.61% (inactive)
